Several values for one entry are separate records, joined by “and”; a condition that tells them apart may be missing. Equal entries are not always repeated. Out of some 5,500 compounds screened, about 2,000 (36%) were called active. About 18% were inconclusive and are not listed. No stated cut-off is given here; in the data, active means normalized growth mostly below about 0.91 (no sharp cut-off); inconclusive means no clear call, values can overlap the other calls; inactive means mostly above about 0.92. This is one part of the list.
Assay: chemical genetic growth profiling, strain panel (AID 1159580);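 further: tested at 20 µM; growth read once vehicle control cultures reached saturation at 30 °C; 1 = growth at the plate median or of vehicle wells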
Conditions: S. cerevisiae deletion strains, growth OD

Measured: normalized growth

CC1=CC(=O)C2C(C)(C)CCC[C@]2(C)[C@@]1(O)CCc1ccoc1 (stereo partly specified)
inactive: locus YAL021C, strain ccr4, stronger effect = lower value 0.986 | locus YAL026C, strain drs2, stronger effect = lower value 1 | locus YAL030W, strain snc1, stronger effect = lower value 0.984 | locus YBL061C, strain skt5, stronger effect = lower value 1.02 | locus YBR009C, strain hhf1, stronger effect = lower value 0.999 | locus YBR021W, strain FUR4, stronger effect = lower value 1.04 | locus YBR023C, strain chs3, stronger effect = lower value 0.982 | locus YBR171W, strain sec66, stronger effect = lower value 0.984 | locus YBR229C, strain ROT2, stronger effect = lower value 1.01 | locus YBR231C, strain swc5, stronger effect = lower value 1.03 | locus YBR279W, strain paf1, stronger effect = lower value 0.975 | locus YCL011C, strain gbp2, stronger effect = lower value 0.996 | locus YCL016C, strain dcc1, stronger effect = lower value 0.989 | locus YCL029C, strain bik1, stronger effect = lower value 0.997 | locus YCL061C, strain MRC1, stronger effect = lower value 1 | locus YCL069W, strain vba3, stronger effect = lower value 1.01 | locus YCR088W, strain abp1, stronger effect = lower value 0.992 | locus YDL005C, strain med2, stronger effect = lower value 0.988 | locus YDL035C, strain GPR1, stronger effect = lower value 1.03 | locus YDL040C, strain nat1, stronger effect = lower value 0.998 | locus YDL074C, strain BRE1, stronger effect = lower value 0.995 | locus YDL101C, strain DUN1, stronger effect = lower value 0.998 | locus YDL185W, strain tfp1, stronger effect = lower value 0.955 | locus YDL192W, strain arf1, stronger effect = lower value 0.998 | locus YDR001C, strain nth1, stronger effect = lower value 1.01 | locus YDR069C, strain doa4, stronger effect = lower value 0.994 | locus YDR101C, strain arx1, stronger effect = lower value 1.01 | locus YDR150W, strain NUM1, stronger effect = lower value 0.988 | locus YDR159W, strain sac3, stronger effect = lower value 1.02 | locus YDR162C, strain NBP2, stronger effect = lower value 1 | locus YDR195W, strain ref2 1.08 | locus YDR297W, strain sur2, stronger effect = lower value 0.991 | locus YDR318W, strain mcm21, stronger effect = lower value 0.997 | locus YDR334W, strain swr1, stronger effect = lower value 1.01 | locus YDR335W, strain msn5, stronger effect = lower value 0.958 | locus YDR388W, stronger effect = lower value 0.999 | locus YDR502C, strain sam2, stronger effect = lower value 0.98 | locus YEL003W, strain gim4, stronger effect = lower value 1.02 | locus YEL037C, strain rad23, stronger effect = lower value 1 | locus YEL061C, strain CIN8 (second series), stronger effect = lower value 0.995 | locus YEL061C, strain CIN8, stronger effect = lower value 1 | locus YER015W, strain faa2, stronger effect = lower value 0.99 | locus YER016W, strain bim1, stronger effect = lower value 0.994 | locus YER110C, stronger effect = lower value 0.987 | locus YER111C, strain swi4, stronger effect = lower value 0.999 | locus YER155C, strain BEM2 (second series), stronger effect = lower value 1.03 | locus YER155C, strain BEM2, stronger effect = lower value 0.989 | locus YER167W, strain BCK2, stronger effect = lower value 0.989 | locus YFR010W, strain ubp6, stronger effect = lower value 1.04 | locus YGL078C, strain dbp3, stronger effect = lower value 0.966 | locus YGL086W, strain mad1, stronger effect = lower value 0.995 | locus YGL167C, strain pmr1, stronger effect = lower value 0.987 | locus YGL173C, strain kem1, stronger effect = lower value 1.01 | locus YGL227W, strain vid30, stronger effect = lower value 0.991 | locus YGL240W, strain doc1, stronger effect = lower value 1.01 | locus YGL248W, strain PDE1, stronger effect = lower value 1.03 | locus YGL253W, strain hxk2, stronger effect = lower value 1.03 | locus YGR078C, strain PAC10, stronger effect = lower value 1.01 | locus YGR135W, strain pre9, stronger effect = lower value 0.941 | locus YGR252W, strain gcn5, stronger effect = lower value 1.08 | locus YHR013C, strain ard1, stronger effect = lower value 0.98 | locus YHR027C, strain rpn1, stronger effect = lower value 0.99 | locus YHR030C, strain SLT2, stronger effect = lower value 1.05 | locus YHR079C, strain IRE1 (second series), stronger effect = lower value 0.972 | locus YHR079C, strain IRE1, stronger effect = lower value 1.04 | locus YHR094C, strain hxt1, stronger effect = lower value 0.973 | locus YHR129C, strain ARP1, stronger effect = lower value 0.989 | locus YHR142W, strain chs7, stronger effect = lower value 0.96 | locus YHR200W, strain rpn10, stronger effect = lower value 1 | locus YIL066C, strain RNR3, stronger effect = lower value 0.998 | locus YIL073C, strain SPO22, stronger effect = lower value 1.02 | locus YIL125W, strain kgd1, stronger effect = lower value 0.98 | locus YIR030C, strain dcg1, stronger effect = lower value 0.976 | locus YJL092W, strain hpr5, stronger effect = lower value 1 | locus YJL095W, strain BCK1 (second series), stronger effect = lower value 0.995 | locus YJL095W, strain BCK1, stronger effect = lower value 1.02 and 1.03 | locus YJL115W, strain asf1, stronger effect = lower value 0.982 | locus YJL129C, strain trk1, stronger effect = lower value 0.945 | locus YJL134W, strain LCB3, stronger effect = lower value 0.99 | locus YJL154C, strain vps35, stronger effect = lower value 1 | locus YJL164C, strain tpk1, stronger effect = lower value 0.955 | locus YJL166W, strain qcr8, stronger effect = lower value 0.995 | locus YJL168C, strain set2, stronger effect = lower value 0.983 | locus YJL187C, strain SWE1 (second series), stronger effect = lower value 1
active: locus YDR137W, strain rgp1, stronger effect = lower value 0.825 | locus YDR392W, strain spt3, stronger effect = lower value 0.628
